# Screening data (PubChem BioAssay)
# CF NFkB inh – blocks PAF-induced NF-kB reporter in cystic fibrosis cells. AID 588850. inhibition, % at 5 µM. actives 0.86% (n = 360,000). KKLEB NF-kB-GFP reporter, GFP fluorescence overnight;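 active = at least 50% inhibition at 5 µM, scaled per plate between neutral and stimulator controls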;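 note: PAF is a Pseudomonas aeruginosa culture filtrate used as stimulus; plate controls were PAF-stimulated DMSO wells for no effect and unstimulated DMSO wells for full effect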
# HIF-2a block – blocks HIF-2a reporter activity; actives 0.72% (n = 360,000); inhibition, % at 18.8 µM; AID 624352; 786-0 RCC cells HIF-2a reporter, luciferase luminescence, overnight;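 active = inhibition of the luminescence signal of 40% or more relative to plate controls, in a single-dose primary screen at 18.75 µM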
# Shn3 inh set2 – Schnurri-3 reporter inhibition in Clone20 osteoblasts. Clone20 osteoblast Shn3 3'UTR firefly luciferase, 24 h. inhibition, % at 12.5 µM. actives 0.52% (n = 360,000). AID 588674;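 active = mean inhibition of at least 75% with every replicate also reaching 75%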;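 note: 0% = median of neutral control wells and 100% = pilot-screen positive control compound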
# Peg3 prom inh-1 – inhibitors of Peg3 promoter; HeLa PEG-Prom luciferase reporter, luminescence, overnight; inhibition, % at 20 µM; actives 1.7% (n = 360,000);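 active = inhibition of at least 50% at 20 µM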
# KKLEB tox – reduces viability of KKLEB cystic fibrosis airway cells. KKLEB CF airway cells viability, ATPlite luminescence, overnight; stronger effect = lower value; cells stimulated with P. aeruginosa culture filtrate. activity change (cytotoxicity), % at 5 µM. actives 0.36% (n = 360,000);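 active = corrected activity change at or below -50% at 5 µM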
# TRPM1 prom inh – reduces MITF-dependent TRPM1 promoter luciferase signal; SK-MEL-5 TRPM1 promoter luciferase, 24 h; inhibition, % at 12.5 µM; actives 0.83% (n = 330,000); AID 488899;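 active = mean inhibition across replicates of 60% or more, whatever share of single replicates reaches that level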
# Peg3 prom inh-2 – confirmation of Peg3 promoter inhibitors | shares compounds with Peg3 prom inh-1 | HeLa PEG-Prom luciferase reporter, luminescence, overnight | inhibition, % at 20 µM | actives 84% (n = 1,300);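 active = at 20 µM dose, 40% or more inhibition averaged across four replicates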
# The depositor's hits bear a star; . = no result given. An excerpt weighted towards active compounds, which were near 2.7% of everything screened.
SMILES,CF NFkB inh,HIF-2a block,Shn3 inh set2,Peg3 prom inh-1,KKLEB tox,TRPM1 prom inh,Peg3 prom inh-2
CCOc1ccc(Cl)cc1-c1cc(C(=O)Nc2cc(OC)c(OC)c(OC)c2)[nH]n1,0,-97,10,10,-5,.,.
CCOC(=O)N1CCN=C1SCc1ccc(Cl)c(Cl)c1,-5,9,-12,6,4,2,.
COc1ccc(NC(=O)Cn2nnc(C(=O)NCc3ccccc3)c2N)cc1Cl,17,18,21,12,-11,7,.
Cc1ccc(S(=O)(=O)N2CCCCC2)cc1NC(=O)C1COc2ccccc2O1 (centres undefined),7,0,7,14,20,.,.
CN(C)CCNC(=O)c1cccc2[nH]c(-c3ccncc3)nc12,-50,38,-4,41,20,15,.
Cc1cc(Cl)n2ncc(-c3ccccc3)c2n1,10,-156,-138,87*,-7,-6,68*
c1ccc(C[C@H]2CNCCN2CCCCC2CCCCC2)cc1,-2,8,-114,105*,6,.,98*
O=C(COc1ccc(Cl)cc1Cl)Nc1ccccn1,-3,81*,71,92*,-92*,80*,87*
CCCN(CC(=O)Nc1cc(Cl)cc(Cl)c1)CC(=O)Nc1ccc(F)c(F)c1F,6,-9,10,87*,-24,-21,91*
Cn1cnc([N+](=O)[O-])c1Oc1cccc2ccccc12,32,1,-13,0,2,49,.
C/C(=N\NC(=O)COc1ccccc1-c1ccccc1)c1cccnc1,-6,7,-7,29,-6,-2,.
C#CCN(C[C@@H](CC(C)C)NC(=O)OC(C)(C)C)S(=O)(=O)c1ccc(Br)cc1F,-6,9,33,3,9,11,.
O=[N+]([O-])CC1(n2nc3ccccc3n2)CCCCC1,46,7,5,67*,-47,1,-2
CCN1CCN(c2ccc(S(=O)(=O)N3CCOCC3)cc2NC(=O)/C=C/c2ccc([N+](=O)[O-])cc2)CC1,-29,-13,3,70*,-1,64*,75*
O=c1[nH]c(=O)n(C2OC(CO)C(O)C2O)cc1F (centres undefined),11,5,71,75*,-11,-13,75*
CS(=O)(=O)c1ccc(C(=O)NCCN2C(=O)S/C(=C\c3cccnc3)C2=O)cc1[N+](=O)[O-],78*,8,40,99*,-68*,69*,54*
O=C(COc1ccc(S(=O)(=O)N2CCCC2)cc1)NCc1ccccn1,-13,1,-1,-14,11,7,.
CCOC(=O)[C@H]1[C@H]2COc3cc(OC)ccc3[C@@H]2N2C(=O)c3c(C)cc(C)cc3NC(=O)[C@@]12C,-9,15,8,4,5,8,.
CCCCNC(=O)Nc1nc2ccc(CC)cc2s1,-20,-229,-28,-267,3,-72,.
COc1ccccc1N1CCN(CC(=O)Nc2cc(F)ccc2C)CC1,-1,18,-7,28,8,4,.
CC(=O)c1cccc(NC(=O)c2cccc3c(-c4cccnc4)coc23)c1,-34,-62,21,66*,0,.,61*
COc1ccc([C@H]2[C@H]3C=CC[C@@H](C)[C@@H]3C(=O)N2Cc2ccccc2)cc1Cl,35,28,15,22,-11,-20,.
COc1cc(-c2cc(C(=O)Nc3ccc(C)c(S(=O)(=O)N4CCOCC4)c3)c3ccccc3n2)cc(OC)c1OC,34,2,25,52*,-26,2,38
CC1=NN(c2nc(-c3ccc(C)cc3)cs2)C(=O)C1N=Nc1ccc2ccccc2c1 (centres undefined),-2,-25,-1,-14,-3,12,.
Cc1ccc(S(=O)(=O)CCSC(=N)N)cc1,2,-4,-19,55*,-6,-1,47*
O=C(N/N=C\c1c(O)ccc2ccccc12)c1cncc(Br)c1,22,-10,87*,65*,-9,43,60*
CCNC(=O)N(CCOC)CC1CCCN(C2Cc3ccccc3C2)C1 (centres undefined),8,21,7,7,0,5,.
COCCNC(=O)C1CCCN(C(=O)c2ccc(F)c(C)c2)CC1 (centres undefined),-22,8,-8,-3,14,.,.
